# Screens deposited in PubChem BioAssay by National Center for Advancing Translational Sciences (NCATS).
# The entries come from a sample that favours hits as a whole.
# LmPK inh – blocks Leishmania mexicana pyruvate kinase activity | Potency, µM (doses to about 57.5 µM), for inactives: top-dose activity change, negative = inhibition, usual class: inhibitors | 290,000 compounds, 0.37% hits | AID 1721 | Q27686 | purified LmPK, Kinase-Glo ATP luminescence, 1 h; active = well fitted curve in the direction sought with a large enough effect; inconclusive = small, poorly fitted or top-dose-only effect, or another doubt; inactive = no such curve, though single readings can be large; an effect the other way counts as inactive or inconclusive; note: potency is the fitted concentration of half-maximal effect; % is set by controls: 0 for no effect and ±100 for the full control effect
# Target sequence (Q27686 whole entry, looked up): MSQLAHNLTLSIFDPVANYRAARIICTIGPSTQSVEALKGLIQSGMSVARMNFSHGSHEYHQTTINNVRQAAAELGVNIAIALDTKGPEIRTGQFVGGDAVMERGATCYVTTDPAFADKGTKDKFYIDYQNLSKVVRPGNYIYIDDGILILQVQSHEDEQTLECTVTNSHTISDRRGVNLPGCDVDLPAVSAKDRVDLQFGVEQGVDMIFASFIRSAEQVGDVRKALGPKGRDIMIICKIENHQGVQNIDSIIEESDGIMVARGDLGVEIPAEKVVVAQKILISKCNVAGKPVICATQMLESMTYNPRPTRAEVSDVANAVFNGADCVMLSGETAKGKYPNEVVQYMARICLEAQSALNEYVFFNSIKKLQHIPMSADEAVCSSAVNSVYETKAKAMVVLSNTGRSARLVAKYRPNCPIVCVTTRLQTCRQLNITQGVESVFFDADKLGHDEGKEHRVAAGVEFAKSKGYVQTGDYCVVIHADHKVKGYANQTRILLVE
#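 In 50 mM imidazole pH 7.2 with 7 mM MgCl2, LmPK (0.1 nM) turned over PEP (0.5 mM) and ADP (0.1 mM) for 1 h at room temperature. Luciferase read-out of ATP.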
# Cycloheximide cs – affects cycloheximide protein synthesis inhibition readout, counter-screen. cell reporter, cycloheximide protein synthesis inhibition counterscreen. max response, %. 300,000 compounds, 12% hits. AID 2314; in the data active = max response mostly above about 13%, no sharp cut-off; inactive = mostly below about 14%; note: read at 38.3 µM for the half of the compounds with a filed dose; 0% is about no effect
# Shiga toxin inh – blocks Shiga toxin action in Vero cells | Vero cells, Shiga toxin protein synthesis inhibition reporter | inhibition, % at 38.7 µM | 290,000 compounds, 9.2% hits; in the data active = inhibition mostly above about 28%, no sharp cut-off; inactive = mostly below about 43%; note: 0% is about no effect
# TbPYK inhibitor – T. brucei pyruvate kinase inhibition; Q57TT1; TbPYK enzyme, Kinase-Glo Plus ATP luminescence, 45 min; Potency, µM (highest dose often 76.8 µM), for inactives: top-dose activity, negative = inhibition, usual class: inhibitors; 410,000 compounds, 0.12% hits; active = well fitted curve in the direction sought with a large enough effect; inconclusive = small, poorly fitted or top-dose-only effect, or another doubt; inactive = no such curve, though single readings can be large; an effect the other way counts as inactive or inconclusive; note: potency is the fitted concentration of half-maximal effect; % is set by controls: 0 for no effect and ±100 for the full control effect; nearly all actives have a fitted effect of over 50% in size
#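 Luminescent Kinase-Glo Plus end-point after 45 min room-temperature reaction of T. brucei pyruvate kinase started with 130 uM ADP (final). Buffer TEA 50 mM pH 7.2 with KCl, MgCl2, BSA, Tween-20; titration-based qHTS with fitted concentration-effect curves.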
# NS1 function inh – inhibitors of influenza NS1 protein function | Potency, µM (series often up to 46.1 µM), inactives show at the highest dose activity, positive = more growth | 270,000 compounds, 0.4% hits | AID 2326; note: potency is the fitted concentration of half-maximal effect; actives are rising curves; nearly all actives have a fitted effect of over 50% in size
#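 OD600 was taken as the measure of yeast growth restored by compound in an NS1-expressing S. cerevisiae strain. Cells had been washed out of glucose medium and diluted 1:100 into galactose -URA medium, pH 6.0.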
# SARS PLP yeast – SARS-CoV PLP inhibition in yeast; 330,000 compounds, 0.19% hits; AID 485353; S. cerevisiae expressing SARS-CoV PLpro, growth rescue; Potency, µM (doses to about 32.9 µM), inactives show at the highest dose activity, positive = growth rescue, hits mostly activators; note: potency is the fitted concentration of half-maximal effect; 0% is about no effect; nearly all actives have a fitted effect of over 55% in size
# * marks the source's active call; other numbers are inactive results; ? = inconclusive; / = not tested or not shown. Unless noted, calls come from the whole dose curve.
SMILES,LmPK inh,Cycloheximide cs,Shiga toxin inh,TbPYK inhibitor,NS1 function inh,SARS PLP yeast
CN1CCCC1CCNc1ccc2oc3ccccc3c(=O)c2c1 (centres undefined),-8.7%,25.3*,43.9,-2.5%,2.0%,-1.7%
COc1ccccc1NC(=O)c1ccccc1NC(=O)c1ccccc1,/,/,/,0.6%,/,/
Cc1cc(C(=O)N(C)Cc2ccc(Br)cc2)no1,2.9%,-3.1,-9.6,-3.9%,-0.6%,-0.6%
CCOc1ccc(/C=N/Nc2cc(N3CCOCC3)ncn2)c(O)c1,/,/,/,-8.4%,/,/
O=C(Nc1ccccc1)c1cnc2ccccc2n1,-8.9%,40.1*,59.8*,-2.5%,1.9%,-1.4%
O=C(Nc1cccnc1)c1cccnc1Cl,-3.6%,9.3,17.6,1.3%,-8.3%,-20.8%
O=C(CSc1ccc(Cl)cc1)NCC1CCCO1 (centres undefined),-4.2%,16.8*,-2.6,1.1%,-8.6%,-5.9%
CCN1C(=O)[C@H]2[C@@H](c3ccc(-c4ccc(Cl)c(Cl)c4)cc3)N[C@@](Cc3ccccc3)(C(=O)OC)[C@H]2C1=O,/,/,/,-7.2%,/,-3.1%
O=C(Nc1nc2ccccc2n1CCN1CCOCC1)c1cccc([N+](=O)[O-])c1,/,/,/,0.0%,/,/
Cc1ccc(-c2nn(Cc3ccccc3)cc2C(=O)N2CCN(c3ccccn3)CC2)cc1,/,/,/,-1.5%,/,-3.7%
CCOc1ccc(-n2c(-c3ccoc3)nc3ccccc3c2=O)cc1,10.1%,-1.0,10.5,-2.6%,1.7%,8.7%
CC(C)CC(=O)Nc1ccc(-c2nc3ccccc3c(=O)o2)cc1,-2.9%,-3.0,-4.0,-5.4%,6.1%,20.6%
Cc1ccc(C2CCN(C(=S)Nc3cccc(C)c3)C2)cc1 (centres undefined),10.2%,20.3*,33.6*,-3.1%,/,-11.7%
O=C(NC1=C(Nc2ccc(Cl)cc2)C(=O)c2ccccc2C1=O)c1ccccc1,?,24.3*,37.5,?,-12.8%,9.7%
COc1ccc(/C=N/Nc2nc(C(=O)O)cs2)cc1,-0.7%,24.9*,33.9*,?,12.5%,?
O=C(COc1ccc2ccc(=O)oc2c1)NCc1ccccn1,-5.5%,-2.4,-10.8,0.0%,4.7%,2.1%
CC(=O)c1ccc(NC(=O)Nc2ccc(NS(=O)(=O)c3ccc(C)cc3)cc2)cc1,4.9%,-6.6,-16.6,-10.6%,6.5%,2.6%
Cc1ccccc1CC1(CO)CCCN(C(=O)CCCN2CCCCC2=O)C1 (centres undefined),4.8%,17.4*,44.1,3.2%,-2.1%,0.9%
CC(C)(C)C(=O)N1CCN(c2nc3ccccc3o2)CC1,7.5%,16.1,26.7,1.5%,/,-2.4%
O=C(N/C(=C/c1ccccc1)C(=O)N1CCCCCC1)c1ccccc1,-3.4%,-6.3,24.8,0.7%,/,2.6%
CN1CCCC1CCNc1ccc2c(=O)c3ccccc3oc2c1 (centres undefined),1.7%,40.9*,32.7,0.2%,0.4%,-3.1%
CC(Sc1nc2ccccc2c(=O)n1CC1CCCO1)C(=O)Nc1ccc(S(N)(=O)=O)cc1 (centres undefined),/,/,/,5.6%,/,/
CCOc1ccc(NC(=O)Cn2cnc3c(oc4ccccc43)c2=O)cc1,/,/,/,3.3%,/,/
COc1ccc(/C=C2\SC(=O)N(CCNC(=O)C3CCN(S(=O)(=O)c4cccs4)CC3)C2=O)cc1,-3.5%,35.2*,43.8*,1.2%,-9.1%,3.7%
Cc1ccc(C(=O)N/C(N)=N/c2nc3ccccc3o2)cc1,2.5%,9.5,23.2,-4.9%,-0.8%,4.9%
SMILES,LmPK inh,Cycloheximide cs,Shiga toxin inh,TbPYK inhibitor,NS1 function inh,SARS PLP yeast
Cc1ccnc(NC(=O)c2ccc([N+](=O)[O-])s2)c1,-12.2%,59.9*,85.1*,0.7%,-1.6%,-2.2%
CCOc1ncccc1C(=O)Nc1ccc(C(=O)Nc2ccc(OC)cc2)cc1,/,/,/,-5.9%,/,-2.9%
Cc1ccc(-n2nc(-c3ccc(N)cc3)cc2N)cc1,-6.2%,31.6*,60.9*,-0.5%,?,-20.2%
CC(C)Cn1c(=O)c2sccc2n2c(CCCC(=O)NCCc3ccccc3)nnc12,/,/,/,0.0%,/,/
CCOC(=O)Cc1csc(N/N=C\c2ccccc2OC)n1,3.0%,23.9*,50.4*,7.2%,20.1%,-8.3%
CC(C)Cn1c(N)c(C(=O)COC(=O)c2cccnc2Cl)c(=O)n(C)c1=O,1.8%,-1.2,-4.6,-2.3%,/,-0.9%
COC(=O)c1ccc(C(=O)OC)c(NC(=O)Nc2ccc3c(c2)OCO3)c1,-13.0%,24.6*,61.7*,5.5%,-8.7%,-0.7%
COc1cccc2nc3cc(C)c(C)cc3nc12,12.6µM*,59.1*,59.0*,?,-59.0%,-10.8%
